Experimental data published in PubChem BioAssay (EPA / NIEHS).
Inconclusive results are not listed. Calls of active or inactive are those of the source. Rule for the calls, unless noted: active = hit-call score of the fitted dose curve at least 0.9, where 1 is the maximum; inconclusive = response in the unintended direction; inactive = score below 0.9.

What was measured:
[1] = Tanguay_ZF_120hpf_PIG_legacy: (Legacy) Oregon State University Tanguay Lab 120 Hour Post-fertilization zebrafish Assay for Pigmentation Malformation (AID 2283650)
Summary of the method: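 Dechorionated Tropical 5D wild-type embryos, one per well from 6 hpf, statically exposed at 28C in the dark until 120 hpf, 0.64% DMSO final. Pigmentation scored present/absent by brightfield microscopy; dead embryos not scored; fitted versus DMSO.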

[2] = Tanguay_ZF_120hpf_CIRC_legacy: (Legacy) Oregon State University Tanguay Lab 120 Hour Post-fertilization zebrafish Assay for Circulatory Malformation (AID 2283651)
Summary of the method: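 Using wild-type Tropical 5D zebrafish, we exposed dechorionated embryos from 6 to 120 hpf in embryo medium with 0.64% DMSO. Circulatory defects were scored as present or absent; 5uM trimethyltin chloride served as positive control.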

[3] = Tanguay_ZF_120hpf_SWIM_legacy: (Legacy) Oregon State University Tanguay Lab 120 Hour Post-fertilization zebrafish Assay for Swim Bladder Malformation (AID 2283654);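 note: swim bladder malformation in each larva scored yes or no under brightfield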
Summary of the method: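 Dechorionated wild-type Tropical 5D zebrafish embryos, one per well from 6 hpf, were statically exposed at 28C until 120 hpf in 0.64% DMSO. Swim bladder malformation scored as present/absent by brightfield microscopy; not scored in dead larvae.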

[4] = Tanguay_ZF_120hpf_TRUN_legacy: (Legacy) Oregon State University Tanguay Lab 120 Hour Post-fertilization zebrafish Assay for Truncated Body (AID 2283655)
Summary of the method: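 Truncated body is recorded as a binary endpoint at 120 hpf by brightfield imaging of wild-type 5D larvae. Exposure runs statically from 6 hpf at 28C with 0.64% DMSO; embryos dying earlier are not scored.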

[5] = Tanguay_ZF_120hpf_NC_legacy: (Legacy) Oregon State University Tanguay Lab 120 Hour Post-fertilization zebrafish Assay for Notochord and Tail Malformation (AID 2283656)
Summary of the method: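 Dechorionated 5D zebrafish, 1/well from 6 hpf; static exposure to 120 hpf, 28C, sealed, dark; final DMSO 0.64% v/v. NC scored binary (present/absent); dead embryos not scored. Fit vs DMSO baseline, gain direction.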

[6] = Tanguay_ZF_120hpf_TR_legacy: (Legacy) Oregon State University Tanguay Lab 120 Hour Post-fertilization zebrafish Assay for Touch Response (AID 2283667)
Summary of the method: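 Tropical 5D wild-type zebrafish embryos statically exposed to 120 hpf at 28°C, sealed and dark-covered, 0.64% DMSO final; touch response scored as present/absent by brightfield microscopy at 120 hpf. Trimethyltin chloride 5 uM positive control; dead embryos not scored.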

[7] = Tanguay_ZF_120hpf_ActivityScore_legacy: (Legacy) Oregon State University Tanguay Lab 120 Hour Post-fertilization zebrafish Assay Score for Activity (AID 2283742)
Summary of the method: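 Dechorionated Tropical 5D embryos, one per well from 6 hpf, statically exposed to 120 hpf at 28 °C in 0.64% DMSO. Mortality and malformations scored binary by brightfield microscopy; activity score combines 18 endpoints, fitted positively versus DMSO.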

[8] = test system: Thyroperoxidase (TPO), gene 54314; test: CCTE_Simmons_AUR_rTPO: CCTE's Amplex UltraRed Assay for Thyroperoxidase (TPO) Inhibition, Simmons Lab (AID 2283662);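 for AC50: potency for loss of signal meaning inhibition of peroxidase activity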
Summary of the method: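 Rat thyroid microsomes (5 ug protein) were incubated with test compound (8 concentrations, 5 nM–87.5 uM final, 0.5% DMSO), 25 uM Amplex UltraRed and 300 uM H2O2 in 200 mM phosphate buffer for 30 min at 37C in the dark; fluorescence read at 544/590 nm.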

[9] = CCTE_Simmons_CellTiterGLO_HEK293T: Viability Assessment in CCTE's Assays for Thyroperoxidase (TPO) Inhibition, Simmons Lab (AID 2283665);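 for AC50: cells exposed to compound for 24 h before readout; actives reduce ATP signal below DMSO vehicle meaning cytotoxicity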
Summary of the method: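 Cytotoxicity counter-screen: human HEK293T cells in low-serum (1% FBS) medium receive test chemical, 5 nM to 87.5 uM final, for 24 h; ATP is quantified by luciferase luminescence.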

[10] = CCTE_Padilla_ZF_144hpf_TERATOSCORE: (Legacy) CCTE's 144 Hour Post-fertilization zebrafish Assay Teratoscore, Padilla Lab (AID 2283679; active = hit-call score of the fitted dose curve at least 0.9, where 1 is the maximum; inactive = score below 0.9;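 for AC50: zebrafish embryos with chorions exposed by immersion from 6-8 hpf to 5 dpf with daily renewal; teratogenicity score from eye scoring of death hatching and malformations at 144 hpf; higher score means more developmental defects relative to DMSO baseline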)
Summary of the method: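 Larvae scored by eye at 144 hpf for death, hatching and malformations after a day in clean Hanks'. Before that, daily-renewed exposure at 80 uM (0.4% DMSO, 26C) from roughly 6-8 hpf through 5 dpf, 4 embryos per chemical.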

[11] = CEETOX_H295R_MTT_cell_viability: Viability Assessment in the CeeTox HT-H295R MTT Assay (AID 2283718; active = hit-call score of the fitted dose curve at least 0.9, where 1 is the maximum; inactive = score below 0.9;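 for AC50: curve fitted both ways so AC50 may mark viability loss or gain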)
Summary of the method: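 Human H295R adrenal cells, prestimulated 48 h with 10 uM forskolin, were exposed 48 h to chemicals in 0.1% DMSO. Viability was measured in the same wells by MTT (0.5 mg/ml, 4 h, 37 C), absorbance 570/650 nm, as percent of controls.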

[12] = test system: Thyroperoxidase (TPO), gene 445522; test: CCTE_Simmons_GUA_TPO: CCTE's Guaiacol Assay for Thyroperoxidase (TPO) Inhibition, Simmons Lab (AID 2283750)
Summary of the method: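 Porcine thyroid microsomes (25 ug) in 200mM potassium phosphate, preincubated 30 s at 37C with compound (8 concentrations, 5 nM–87.5 uM) and 35mM guaiacol; 1mM H2O2 starts reaction. Absorbance change at 450nm over first 80 s; loss of signal versus DMSO, three replicates.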

[13] = STM_H9_OrnithineISnorm_perc: Stemina devTOX quickPredict H9 human embryonic stem cell (hESC)-based Assay for Ornithine (ORN) Metabolite Biomarker, Normalized (AID 2283712; active = hit-call score of the fitted dose curve at least 0.9, where 1 is the maximum; inactive = score below 0.9;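 note: ornithine released into spent medium during last day measured by mass spectrometry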)
Summary of the method: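 Cells: undifferentiated H9 hESC. Dosing: 72 h, media replaced every 24 h. Sample: final 24-h conditioned media, 40% acetonitrile. Read: UPLC-HRMS ornithine area vs 13C standard, % DMSO control.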

[14] = STM_H9_CystineISnorm_perc: Stemina devTOX quickPredict H9 human embryonic stem cell (hESC)-based Assay for Cystine (CYSS) Metabolite Biomarker, Normalized (AID 2283713; active = hit-call score of the fitted dose curve at least 0.9, where 1 is the maximum; inactive = score below 0.9)
Summary of the method: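 Secreted cystine was measured by UPLC-HRMS in H9 hESC medium after 72h compound exposure with 24-hourly replenishment. Values are standard-normalized areas relative to 0.1% DMSO.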

[15] = STM_H9_OrnCyssISnorm_ratio: Stemina devTOX quickPredict H9 human embryonic stem cell (hESC)-based Assay for Ornithine (ORN):Cystine (CYSS) Ratio (AID 2283714)
Summary of the method: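 Undifferentiated H9 hESCs exposed 72 h, media and compound replaced every 24 h; final 24-h conditioned media deproteinized and analysed by UPLC-HRMS against C13 spike-ins. Value is the internal-standard-normalized ORN/CYSS ratio versus 0.1% DMSO.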

[16] = read-out: solute carrier (SLC22A6), SLC22A6 (gene 9356); test: LTEA_HepaRG_SLC22A6: Life Technologies and Expression Analysis (LTEA) Assay for solute carrier (SLC22A6) using HepaRG (AID 2283653; active = hit-call score of the fitted dose curve at least 0.9, where 1 is the maximum; inactive = score below 0.9); details: mRNA level, 48 h; actives raise or lower the signal
Summary of the method: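 Read-out is SLC22A6 transcript level by qRT-PCR, normalised to three housekeeping genes and fitted for gain or loss relative to 0.5% DMSO vehicle. Human HepaRG cells received chemicals at up to 100 uM for 48 h.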

[17] = read-out: solute carrier (SLC10A1), SLC10A1 (gene 6554); test: LTEA_HepaRG_SLC10A1: Life Technologies and Expression Analysis (LTEA) Assay for solute carrier (SLC10A1) using HepaRG (AID 2283657; active = hit-call score of the fitted dose curve at least 0.9, where 1 is the maximum; inactive = score below 0.9); details: mRNA level, 48 h; actives raise or lower the signal
Summary of the method: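 HepaRG cells (single lot) exposed 48 h in serum-free induction medium, 8-point half-log series from 100 uM top in 0.5% DMSO, duplicate. SLC10A1 mRNA by qRT-PCR normalised to ACTB, GAPDH, POLR2A; bidirectional fit versus DMSO.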

[18] = read-out: matrix metalloproteinase-1 (MMP1), MMP1 (gene 4312); test: LTEA_HepaRG_MMP1: Life Technologies and Expression Analysis (LTEA) Assay for matrix metalloproteinase-1 (MMP1) using HepaRG (AID 2283658; active = hit-call score of the fitted dose curve at least 0.9, where 1 is the maximum; inactive = score below 0.9); details: mRNA level, 48 h; actives raise or lower the signal
Summary of the method: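 HepaRG, ~100,000 cells/well, 48 h pre-culture; serum-free induction medium; test chemical 8 conc (max 100 uM, half-log), duplicate, 48 h; 0.5% DMSO; qRT-PCR MMP1, housekeeping-normalized; gain/loss fit vs DMSO.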

[19] = read-out: Cytochrome P450 (CYP24A1_1), CYP24A1 (gene 1591); test: LTEA_HepaRG_CYP24A1_1: Life Technologies and Expression Analysis (LTEA) Assay for Cytochrome P450 (CYP24A1_1) using HepaRG (AID 2283671; active = hit-call score of the fitted dose curve at least 0.9, where 1 is the maximum; inactive = score below 0.9); details: mRNA level, 48 h; actives raise or lower the signal
Summary of the method: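 Differentiated human HepaRG cells in serum-free induction medium, exposed 48 h in duplicate to eight half-log concentrations from 100 uM top, 0.5% DMSO. Transcript measured by TaqMan qRT-PCR, normalised to ACTB, GAPDH, POLR2A; bidirectional fitting versus DMSO.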

Measured: AC50

OCCOCCOCCO
inactive: [1] | [2] | [3] | [4] | [5] | [6] | [7]

C[C@@H](Oc1ccc(CNC(=O)c2cccnc2Oc2ccc3c(c2)OCO3)c(F)c1)C(=O)O
inactive: [1] | [3] | [4] | [9] | [6] | [10] | [11] | [7] | [12]
active: [8] 22.2 µM

Nc1ccn([C@@H]2O[C@H](CO)[C@@H](O)[C@@H]2O)c(=O)n1
active: [13] 0.235 µM | [14] 0.142 µM | [15] 0.203 µM | [11] 1.43 µM
inactive: [2] | [3] | [4] | [5] | [6] | [7]

c1ccc2cc3ccccc3cc2c1
inactive: [1] | [16] | [3] | [4] | [18] | [9] | [6] | [19] | [11] | [7]
active: [17] 10.4 µM | [8] 10.6 µM

CC(C)c1nnc2ccc(-c3ocnc3-c3cc(F)ccc3F)cn12
inactive: [2] | [3] | [4] | [5] | [6] | [11] | [7]
active: [10] 61.9 µM

O=C(NO)C1(NS(=O)(=O)c2ccc(Oc3ccc(F)cc3)cc2)CCOCC1
active: [8] 18.1 µM
inactive: [1] | [2] | [3] | [4] | [5] | [9] | [6] | [7]

OC[C@H]1O[C@@H]2O[C@H]3[C@H](O)[C@@H](O)[C@@H](O[C@H]4[C@H](O)[C@@H](O)[C@@H](O[C@H]5[C@H](O)[C@@H](O)[C@@H](O[C@H]6[C@H](O)[C@@H](O)[C@@H](O[C@H]7[C@H](O)[C@@H](O)[C@@H](O[C@H]1[C@H](O)[C@H]2O)O[C@@H]7CO)O[C@@H]6CO)O[C@@H]5CO)O[C@@H]4CO)O[C@@H]3CO
inactive: [1] | [2] | [3] | [4] | [6] | [7]

CC(C)C(=O)Nc1ccc([N+](=O)[O-])c(C(F)(F)F)c1
active: [10] 14.2 µM | [13] 77.1 µM | [14] 31.6 µM | [15] 50 µM
inactive: [2] | [3] | [4] | [5] | [6] | [7]

OC(CCl)CCl
inactive: [1] | [2] | [3] | [4] | [5] | [6] | [7]

CCCCCCCCCCCCCCCCOS(=O)(=O)O
inactive: [2] | [3] | [4] | [5] | [8] | [6] | [7]
active: [9] 26.7 µM | [10] 7.7 µM
